The values that follow come from PubChem BioAssay.

SMILES strings stand for the structures. The source made the active and inactive calls. Unless noted, the rule behind the calls is not given here.

The nature of assay [1]: compounds binding Alexa647 anti-His antibody – biochemical, small-molecule microarray, 635 nm fluorescence, artefact control for SMM control protein annotation, primary screen (AID 1128).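 Note: score merges feature fluorescence with signal-to-noise for each printed compound spot.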 The conditions noted are these: higher = more signal.
Assay [2] has as its system Human papillomavirus type 1a E7 protein (residues 1-88). Description: HPV1a E7 small-molecule binders, primary screen, biochemical, small-molecule microarray, residues 1-88, 635 nm (AID 1129). To be noted: small-molecule microarray binding, fluorescence 635 nm; higher = more signal.
Assay [3] concerns the target Focal adhesion kinase 1 (Homo sapiens) (UniProt Q05397). Description: PTK2 protein binding on printed compound slides – biochemical, small-molecule microarray, 635/667 nm fluorescence, BSA, DTT, primary screen (AID 1130).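 Note: composite of spot emission at 667 nm and signal to noise over triplicate slides.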 To be noted: 635 nm fluorescence, higher = more signal.
The test system of assay [4] is Fibrinogen (Alexa647-labelled). Description: Alexa647-fibrinogen binding to printed small molecules – biochemical, small-molecule microarray, 635/667 nm fluorescence, artefact control for SMM control-protein annotation, profiling panel (AID 1131).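 Note: z-score merges 667 nm fluorescence with per-spot signal-to-noise over triplicate slides.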 To be noted: fibrinogen-A647 binding fluorescence, higher = more signal.
In assay [5] the target is Follistatin (Homo sapiens) (UniProt P19883). Description: FST protein binding to printed compounds – biochemical, small-molecule microarray, 635/667 nm fluorescence, primary screen (AID 1132). To be noted: 635 nm fluorescence, higher = more signal.
The target in assay [6] is Fibroblast growth factor 2 (Homo sapiens) (UniProt P09038). Description: basic fibroblast growth factor binding to printed compounds – biochemical, small-molecule microarray, 635/667 nm fluorescence, primary screen (AID 1133). The conditions noted are these: FGF2, fluorescence 635/667, higher = more signal.
Assay [7] in a line: JC-1 mitochondrial potential readout, lung cancer cells – cell-based, A549, JC-1 fluorescence, basal, 24 h, 100 nL, profiling panel (AID 1138).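 Note: A549 lung adenocarcinoma cells under basal conditions with no added stimulus; test concentration not given here.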 To be noted: higher = more signal.
Assay [8] deals with Lefty1. Description: Lefty1 protein binding to printed compounds – biochemical, small-molecule microarray, 635/667 nm fluorescence, primary screen (AID 1139). To be noted: fluorescence 635/667, higher = more signal.
The test system of assay [9] is wheat germ agglutinin (Triticum aestivum), Alexa647-labelled. Description: Alexa647-WGA lectin binding to printed small molecules – biochemical, small-molecule microarray, 635/667 nm fluorescence, artefact control for SMM control-protein annotation, profiling panel (AID 1140).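 Note: score merges 667 nm feature emission with signal to noise over triplicate slides.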 The conditions noted are these: WGA-A647 binding, 635 nm fluorescence, higher = more signal.

Assay [10] has as its target Luciferin 4-monooxygenase (Photinus pyralis) (UniProt P08659). Description: inhibition of purified Photinus pyralis luciferase – biochemical, luminescence, purified enzyme, 2006 set, primary screen (AID 1141).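 Note: cell-free assay with purified firefly luciferase at 100 ng per well in PBS; test concentration not given here.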 The conditions noted are these: purified firefly luciferase, SteadyGlo luminescence, 30 min; higher = more signal, called active from +8 up or from −8 down.
The subject of assay [11] is Wnt5a (protein binding on small-molecule microarray). Description: small molecules binding Wnt5a protein – biophysical, small-molecule microarray, 635/667 nm fluorescence, primary screen (AID 1142).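 Note: fluorescence read at 667 nm with signal to noise per printed feature.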 The conditions noted are these: 635 nm fluorescence, higher = more signal.
A short description of assay [12]: ATP-based viability of Huh7 replicon cells – cell-based, CellTiter-Glo luminescence, basal, 48 h, cytotoxicity control for HCV replication inhibitor project, primary screen (AID 1143).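 Note: Huh7 hepatoma cells carrying a hepatitis C replication reporter with no stimulus; test concentration not given here.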 The conditions noted are these: higher = more signal, called active from +8 up or from −8 down.
The nature of assay [13]: Pseudomonas biofilm growth suppression – PAO1 strain, BacTiter-Glo luminescence, LB-PBS, primary screen (AID 1144). The conditions noted are these: P. aeruginosa PAO1 biofilm, 12 h, higher = more signal.
A short description of assay [14]: basal CRE-LacZ reporter activity in PC12 – cell-based, unstimulated, primary screen (AID 1145). The conditions noted are these: no forskolin, luminescence, 4.5 h, higher = more signal, called active from +8 up or from −8 down.
Assay [15] in a line: forskolin-driven CRE-LacZ activity in PC12 – cell-based, CRE-LacZ reporter, forskolin-stimulated, primary screen (AID 1146).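 Note: PC12 cells with 6xCRE LacZ reporter stimulated by forskolin 10 µM; beta-galactosidase reporter signal reflecting CREB driven transcription.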 To be noted: luminescence, 4.5 h, higher = more signal, called active from +8 up or from −8 down.
The target in assay [16] is Streptavidin (Streptomyces avidinii) (UniProt P22629). Description: compounds binding control protein streptavidin – biophysical, small-molecule microarray, 635/667 nm fluorescence, artefact control for SMM compound annotation, primary screen (AID 1147).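 Note: signal reflects streptavidin binding to arrayed compounds as a control protein.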 To be noted: higher = more signal.
A short description of assay [17]: probe aInhba binding on compound microarray – biochemical, small-molecule microarray, 635/667 nm fluorescence, primary screen (AID 1148).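 Note: score merges 667nm spot fluorescence with signal-to-noise for antibody binding to printed compounds.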 To be noted: higher = more signal.
Assay [18] concerns the target Torsin-1A (Homo sapiens) (UniProt O14656). Description: TOR1A wild-type binding on microarray – cell lysate, small-molecule microarray, lysate, 635/667 nm, primary screen (AID 1149). The conditions noted are these: COS7 hTOR1A-WT lysate, 635 nm fluorescence, higher = more signal.
For assay [19] the target is unchanged. Description: torsin A mutant lysate binding on microarrays – cell lysate, small-molecule microarray, COS7 lysate, 635/667 nm fluorescence, primary screen (AID 1150).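 Note: score pools 667 nm emission and signal to noise measuring lysate protein binding.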 To be noted: COS7 hTOR1A mutant lysate, 635 nm fluorescence, higher = more signal.
For assay [20], the system named is Sonic hedgehog protein (Shh). Description: Sonic hedgehog microarray binding compounds – biochemical, small-molecule microarray, 635/667 nm fluorescence, primary screen (AID 1151).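 Note: Shh protein binding to compounds spotted on small-molecule microarray slides; score combines spot fluorescence intensity with signal-to-noise across triplicate slides.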 To be noted: 635 nm fluorescence, higher = more signal.

Chain of Fibroblast growth factor 2 (Homo sapiens) (P09038 whole entry, looked up): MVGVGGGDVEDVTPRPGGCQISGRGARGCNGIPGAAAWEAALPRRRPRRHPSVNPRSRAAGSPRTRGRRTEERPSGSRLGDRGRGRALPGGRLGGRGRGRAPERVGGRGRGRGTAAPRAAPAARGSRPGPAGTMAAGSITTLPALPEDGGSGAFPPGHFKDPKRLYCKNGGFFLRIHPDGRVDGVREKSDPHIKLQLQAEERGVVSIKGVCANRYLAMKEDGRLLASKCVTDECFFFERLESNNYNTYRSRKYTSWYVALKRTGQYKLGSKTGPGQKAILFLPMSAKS
Chain of Streptavidin (Streptomyces avidinii) (P22629 whole entry, looked up): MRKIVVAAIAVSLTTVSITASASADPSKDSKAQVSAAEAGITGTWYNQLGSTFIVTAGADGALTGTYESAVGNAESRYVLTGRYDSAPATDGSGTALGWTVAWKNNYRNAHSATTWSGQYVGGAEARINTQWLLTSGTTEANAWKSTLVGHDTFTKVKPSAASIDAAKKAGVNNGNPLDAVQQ
Chain of Focal adhesion kinase 1 (Homo sapiens) (Q05397 whole entry, looked up): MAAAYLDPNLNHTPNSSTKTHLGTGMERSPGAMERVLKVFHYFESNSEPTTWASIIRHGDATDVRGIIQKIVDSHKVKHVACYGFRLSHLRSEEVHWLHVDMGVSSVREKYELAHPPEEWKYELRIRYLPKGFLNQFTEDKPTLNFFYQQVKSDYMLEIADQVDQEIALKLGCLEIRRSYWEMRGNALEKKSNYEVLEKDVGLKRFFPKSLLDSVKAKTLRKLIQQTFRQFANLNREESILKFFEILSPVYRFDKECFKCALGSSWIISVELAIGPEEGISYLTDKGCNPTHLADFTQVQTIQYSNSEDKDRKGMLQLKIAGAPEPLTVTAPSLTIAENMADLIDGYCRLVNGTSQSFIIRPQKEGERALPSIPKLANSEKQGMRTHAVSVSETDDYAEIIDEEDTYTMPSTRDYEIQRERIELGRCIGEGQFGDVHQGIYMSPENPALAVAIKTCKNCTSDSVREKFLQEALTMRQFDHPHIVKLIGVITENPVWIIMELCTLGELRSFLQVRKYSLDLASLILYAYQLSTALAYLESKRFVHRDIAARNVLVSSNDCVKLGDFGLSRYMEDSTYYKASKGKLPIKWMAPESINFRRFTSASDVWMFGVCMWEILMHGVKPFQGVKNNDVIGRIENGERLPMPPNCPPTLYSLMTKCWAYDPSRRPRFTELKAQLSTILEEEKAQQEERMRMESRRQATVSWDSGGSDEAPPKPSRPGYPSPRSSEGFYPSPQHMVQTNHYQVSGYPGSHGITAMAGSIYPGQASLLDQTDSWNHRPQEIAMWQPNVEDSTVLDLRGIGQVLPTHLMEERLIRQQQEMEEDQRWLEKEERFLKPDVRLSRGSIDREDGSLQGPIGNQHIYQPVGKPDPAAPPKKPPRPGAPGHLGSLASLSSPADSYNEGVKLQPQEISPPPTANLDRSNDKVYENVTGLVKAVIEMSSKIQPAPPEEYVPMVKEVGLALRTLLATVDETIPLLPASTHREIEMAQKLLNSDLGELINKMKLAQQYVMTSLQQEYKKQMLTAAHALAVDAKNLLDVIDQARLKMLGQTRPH
Chain of Torsin-1A (Homo sapiens) (O14656 whole entry, looked up): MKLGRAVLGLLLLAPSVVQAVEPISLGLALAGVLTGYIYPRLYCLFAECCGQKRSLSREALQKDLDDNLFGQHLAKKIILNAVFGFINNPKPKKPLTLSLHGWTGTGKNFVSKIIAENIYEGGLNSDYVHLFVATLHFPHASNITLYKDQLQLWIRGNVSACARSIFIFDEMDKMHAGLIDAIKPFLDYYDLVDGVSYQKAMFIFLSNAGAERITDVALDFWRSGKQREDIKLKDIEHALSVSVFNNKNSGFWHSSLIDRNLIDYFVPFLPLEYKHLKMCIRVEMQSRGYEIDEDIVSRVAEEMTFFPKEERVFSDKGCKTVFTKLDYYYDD
Chain of Follistatin (Homo sapiens) (P19883 whole entry, looked up): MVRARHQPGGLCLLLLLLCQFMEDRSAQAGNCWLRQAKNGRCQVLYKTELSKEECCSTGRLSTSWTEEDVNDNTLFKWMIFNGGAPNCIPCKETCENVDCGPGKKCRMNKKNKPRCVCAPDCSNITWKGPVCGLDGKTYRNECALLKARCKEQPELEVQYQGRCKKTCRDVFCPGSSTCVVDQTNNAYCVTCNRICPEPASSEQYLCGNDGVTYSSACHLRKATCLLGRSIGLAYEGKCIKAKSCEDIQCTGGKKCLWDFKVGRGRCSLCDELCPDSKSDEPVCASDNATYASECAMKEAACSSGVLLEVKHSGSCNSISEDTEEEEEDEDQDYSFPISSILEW
Chain of Luciferin 4-monooxygenase (Photinus pyralis) (P08659 whole entry, looked up): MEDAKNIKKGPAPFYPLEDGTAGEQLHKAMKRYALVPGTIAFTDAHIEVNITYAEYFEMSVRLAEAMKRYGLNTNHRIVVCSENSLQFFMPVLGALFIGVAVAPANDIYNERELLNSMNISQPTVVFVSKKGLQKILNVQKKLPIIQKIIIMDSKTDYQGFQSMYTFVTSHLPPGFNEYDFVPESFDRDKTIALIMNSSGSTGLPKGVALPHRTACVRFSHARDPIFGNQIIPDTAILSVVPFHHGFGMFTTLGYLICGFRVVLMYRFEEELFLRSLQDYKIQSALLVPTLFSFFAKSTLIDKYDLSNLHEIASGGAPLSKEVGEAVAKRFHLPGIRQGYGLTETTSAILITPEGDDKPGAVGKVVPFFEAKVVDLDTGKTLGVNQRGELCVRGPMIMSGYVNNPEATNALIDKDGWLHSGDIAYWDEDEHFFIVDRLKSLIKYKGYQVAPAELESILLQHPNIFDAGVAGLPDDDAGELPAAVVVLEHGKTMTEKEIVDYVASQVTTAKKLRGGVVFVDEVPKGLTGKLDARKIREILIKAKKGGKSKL

With `COC(=O)C1=CC(c2ccc(CO)cc2)=CC(c2cccs2)N(Cc2cccc(OC(F)(F)F)c2)C=C1C(=O)OC` (stereo not given), the composite z-score in [1] is 2.15; in assay [2] it was 1.23; in [3], 0.409; in assay [4] it was 0.97; in [5], 0.289; in assay [6], -0.316. The composite z-score in [8] was found to be 0.0703; in [9], 1.4; in assay [11], 0.0365; in assay [16] it was 2.29; in [17] it was 0.248; in assay [18] it was 0.947. Moreover, the composite z-score in [19] worked out at 0.76; in [20], 0.381. In addition, the z-score in [7] is 1.49; in assay [10] it was -0.926 (inactive); in [12], -3.08 (inactive); in assay [13], 0.714 (inactive); in assay [14], 0.0924 (inactive); in [15] it was -0.287 (inactive).
Regarding `COC(=O)Cn1c(C(=O)N2CCCC2)cc2c1C[C@H]1CN(C(=O)c3ccccc3)[C@@](Cc3ccc(OC)cc3)(C(=O)OC)[C@@H]21`, the composite z-score in assay [1] was 1.9; in assay [2] it was 1.24; in [3], 1.67; in [4] it was 0.972; in assay [5], 0.43; in assay [6], -0.612. In addition, the composite z-score in [8] is -0.544; in assay [9], 1.18; in assay [11], 0.381; in assay [16], 0.927; in assay [17], 0.711; in [18], -0.0629. The composite z-score is 0.306 in assay [19] and -0.812 in assay [20]. Moreover, the z-score is 1.31 in [7]; 1.78 (inactive) in assay [10]; -2.77 (inactive) in assay [12]; 0.74 (inactive) in assay [13]; 1.72 (inactive) in assay [14]; 1.59 (inactive) in assay [15].
For `COCCOC(=O)N1C(=O)[C@@]2(c3cc(C#CC4=CCCCC4)ccc31)[C@H](C(=O)NC[C@H](O)c1ccccc1)[C@H]1C(=O)O[C@H](c3ccccc3)[C@H](c3ccccc3)N1[C@@H]2c1ccc(OCCO)cc1`, the composite z-score in assay [1] stood at 0.577; in assay [2] it was 1.2; in [3], 0.221; in assay [4] it was 0.955; in assay [5] it was 1.35; in assay [6], 1.22. The composite z-score in assay [8] came to 1.08; in [9], 0.971; in assay [11], 0.374; in [16] it was 0.855; in assay [17], 0.0446; in assay [18] it was 0.481. The figures for the composite z-score in [19] and in assay [20] were 0.0642 and 2.05, respectively. Also, the z-score in assay [7] is -1.73; in assay [10], -0.526 (inactive); in [12], -2.96 (inactive); in [13], 0.329 (inactive); in assay [14], 0.0776 (inactive); in assay [15] it was 1.2 (inactive).
With `C=CCC(OC(C)=O)[C@@H]1[C@@H](N(Cc2ccc(-c3cccc(C(F)(F)F)c3)o2)C(=O)Cc2ccc(F)cc2)c2cc(OCCCO)ccc2N1C(=O)c1ccc(-c2ccccc2)cc1` (stereo not given in full), the composite z-score is -0.656 in assay [1]; -0.922 in assay [2]; -0.131 in assay [3]; -0.531 in assay [4]; 0.16 in assay [5]; -0.246 in [6]. Moreover, the composite z-score in assay [8] was -0.173; in [9], 0.294; in assay [11], -0.206; in assay [16] it was 0.0628; in assay [17] it was -0.157; in assay [18] it was -0.53. Also, the composite z-score in assay [19] is -0.253; in assay [20], 0.475. In addition, the z-score in assay [7] was 1.74; in assay [10] it was -0.306 (inactive); in assay [12], -0.072 (inactive); in [13] it was -0.581 (inactive); in [14], 0.6 (inactive); in assay [15], 0.875 (inactive).
`COc1ccc(C(=O)Nc2ccc(CN3C(=O)[C@]4(O[C@H](CCn5cc(CCO)nn5)[C@@H]([Si](C)(C)c5ccc(OC)cc5)[C@@H]4C)c4ccccc43)cc2)cc1`: the composite z-score in assay [1] is 0.748; in assay [2], 1.13; in [3], 0.203; in [4], 0.92; in [5], 0.867; in [6], 1.57. Further, the composite z-score was found to be 0.426 in [8]; 0.798 in [9]; 0.278 in assay [11]; 0.863 in [16]; 0.279 in assay [17]; 0.421 in [18]. The results for the composite z-score in assay [19] and in assay [20] were 0.638 and 1.99, respectively. Also, the z-score in assay [7] is 1.14; in [10], -1.26 (inactive); in [12], -7.86 (inactive); in [13], -0.637 (inactive); in assay [14], 3.37 (inactive); in assay [15], -1.8 (inactive).
